Source: PubChem BioAssay
In the library only some 4.2% were active in any assay of this set; here they are far more common.
GDH-TPI counter = GDH-TPI coupled enzyme inhibition counter-screen. GDH-TPI coupled enzyme counterscreen, NADH absorbance. inhibition, % at 4.8 µM. 360,000 compounds, 1.2% hits;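 further: 0% = DMSO wells and 100% = wells lacking the enzyme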
CCHF vOTU inh-1 = CCHFV vOTU protease inhibition | Pep-AMC fluorescence | inhibition, % at 11.5 µM | 370,000 compounds, 0.55% hits; further: 0% = vehicle wells with enzyme and 100% = no enzyme wells
RecA splice inh = inhibitors of M. tuberculosis RecA intein splicing. cell-free RecA intein splicing, fluorescence. inhibition, % (concentration not given with the values). 290,000 compounds, 0.75% hits. AID 2221; in the data active means inhibition above about 30%;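 further: 0% = vehicle wells and 100% = reference inhibitor control wells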
FBA Mtb inh = inhibits M. tuberculosis FBA enzyme | P9WQA3 | inhibition, % at 1 µM | AID 588726 | purified M. tuberculosis FBA, fluorescence read-out | 360,000 compounds, 2.3% hits; in the data active means inhibition above about 27%;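 further: 0% = vehicle and 100% = reference inhibitor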
Target sequence (P9WQA3 whole entry, looked up): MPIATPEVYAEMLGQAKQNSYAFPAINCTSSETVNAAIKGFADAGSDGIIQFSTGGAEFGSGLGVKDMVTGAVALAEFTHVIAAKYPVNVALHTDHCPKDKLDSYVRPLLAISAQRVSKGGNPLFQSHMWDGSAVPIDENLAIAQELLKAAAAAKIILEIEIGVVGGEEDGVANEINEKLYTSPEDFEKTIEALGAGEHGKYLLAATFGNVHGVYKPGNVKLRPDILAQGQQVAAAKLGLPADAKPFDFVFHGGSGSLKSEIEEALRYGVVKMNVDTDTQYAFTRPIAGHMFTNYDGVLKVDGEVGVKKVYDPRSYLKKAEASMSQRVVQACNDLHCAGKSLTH
GFP chromo cs = counter-screen GFP chromophore formation inhibition. AID 434968. cell-free GFP chromophore formation, fluorescence. EC50, µM. shares compounds with RecA splice inh. 2,100 compounds, 83% hits; call rule not given here
CCHF vOTU inh-2 = confirmation of CCHF virus vOTU protease inhibitors; shares compounds with CCHF vOTU inh-1; Recombinant CCHFV vOTU, Pep-AMC fluorescence; inhibition, % at 11.5 µM; 1,900 compounds, 17% hits; AID 686976
The depositor's hits bear a star. Unless noted, no stated cut-off is given here; in the data, active means inhibition above about 30%; inactive means the rest.

COc1cccc(CN2CCN(Cc3cc(OC)c(OC)c(OC)c3)CC2)c1OC was read as GDH-TPI counter 4, CCHF vOTU inh-1 -7, RecA splice inh 1 and FBA Mtb inh 2.
`COc1ccc(-c2coc3cc(OC)ccc3c2=O)cc1` gave GDH-TPI counter 17, CCHF vOTU inh-1 -1 and FBA Mtb inh 7.
For CC(=O)Oc1ccc(/C=C2/C(=O)N(c3ccccc3)N=C2C)cc1 the results were GDH-TPI counter 11, CCHF vOTU inh-1 103*, RecA splice inh 93*, FBA Mtb inh -2, GFP chromo cs 3.5* and CCHF vOTU inh-2 -12.
Screening CC1=NN(c2ccc(C(=O)O)c(N)c2)C(=O)C1 returned GDH-TPI counter 12, CCHF vOTU inh-1 83*, RecA splice inh 69*, FBA Mtb inh 10, GFP chromo cs 2.6* and CCHF vOTU inh-2 -13.
O=C1C=C(N2CCOCC2)c2ccccc2C1=O was read as GDH-TPI counter 17, CCHF vOTU inh-1 103*, RecA splice inh 97*, FBA Mtb inh -5, GFP chromo cs 0.56* and CCHF vOTU inh-2 94*.
`Cc1noc(C)c1NC(=O)Nc1ccc2c(c1)C(=O)N([C@H](C)CO)C[C@H](C)[C@@H](CN(C)S(=O)(=O)c1cccs1)O2` gave GDH-TPI counter 9, CCHF vOTU inh-1 -19 and FBA Mtb inh 6.
Screening CC(Oc1ccc2c(-c3ccccc3)cc(=O)oc2c1)C(=O)NCc1ccccn1 (centres undefined) returned GDH-TPI counter 28, CCHF vOTU inh-1 2 and FBA Mtb inh 6.
Screening CC(C)=CCC1=C(OCC(=O)O)C(=O)c2ccccc2C1=O returned GDH-TPI counter -7, CCHF vOTU inh-1 110*, RecA splice inh 63*, FBA Mtb inh -2, GFP chromo cs 12* and CCHF vOTU inh-2 85*.
Screening N#Cc1c(N)n(-c2ccc(N)cc2)c2nc3ccccc3nc12 returned GDH-TPI counter 0, CCHF vOTU inh-1 10, RecA splice inh 3 and FBA Mtb inh -3.
`O=[N+]([O-])c1c(Nc2ccccn2)cc(Cl)c2nonc12` gave GDH-TPI counter 8, CCHF vOTU inh-1 113*, RecA splice inh 87*, FBA Mtb inh -5, GFP chromo cs 2.1* and CCHF vOTU inh-2 94*.
CC(=O)N(C1=C(Cl)C(=O)c2ccccc2C1=O)C1CCCCC1 was read as GDH-TPI counter 5, CCHF vOTU inh-1 100*, RecA splice inh 92*, FBA Mtb inh 0, GFP chromo cs 1.3* and CCHF vOTU inh-2 98*.
Screening Cc1cccc(NC2=C(NC(=O)c3ccccc3)C(=O)c3ccccc3C2=O)c1 returned GDH-TPI counter 8, CCHF vOTU inh-1 68*, RecA splice inh 72*, FBA Mtb inh -5, GFP chromo cs 6.5* and CCHF vOTU inh-2 37*.
For O=C(Nc1ccccc1C(F)(F)F)c1ncn[nH]1 the results were GDH-TPI counter 1, CCHF vOTU inh-1 -7, RecA splice inh -5 and FBA Mtb inh 3.
COc1ccc(/C=C2/C(=O)N(c3ccccc3)N=C2C)cc1OC was read as GDH-TPI counter 0, CCHF vOTU inh-1 93*, RecA splice inh 43*, FBA Mtb inh -1, GFP chromo cs 9* and CCHF vOTU inh-2 -20.
For N#Cc1nc(COc2ccccc2F)oc1NCc1ccc(F)cc1 the results were GDH-TPI counter 0, CCHF vOTU inh-1 3, RecA splice inh 0 and FBA Mtb inh -2.
For Cc1[nH][nH]c(=O)c1C(c1ccc(-c2ccc(F)cc2)o1)c1c(C)[nH][nH]c1=O the results were GDH-TPI counter 4, CCHF vOTU inh-1 46*, RecA splice inh 97*, FBA Mtb inh -8, GFP chromo cs 0.58* and CCHF vOTU inh-2 -9.
`CCCCCCCCN1C(=O)[C@@H](CC(=O)N2CCOCC2)C[C@@]2(C(=O)OC)C1=C[C@H](C1CCCC1)O[C@@H]2C` gave CCHF vOTU inh-1 28.
O=C1C(Cl)=C(Nc2ccc3cn[nH]c3c2)C(=O)c2ccccc21 was read as GDH-TPI counter 13, CCHF vOTU inh-1 87*, RecA splice inh 90*, FBA Mtb inh -2, GFP chromo cs 1.5* and CCHF vOTU inh-2 80*.
CC(=O)N(C1=C(N)C(=O)c2ccccc2C1=O)c1ccccc1 was read as GDH-TPI counter -2, CCHF vOTU inh-1 73*, RecA splice inh 87*, FBA Mtb inh -3, GFP chromo cs 4.3* and CCHF vOTU inh-2 64*.
